Data published in the supplement of paper PMC6522484.
± gives the standard deviation of the averaged measurements.

Experiments:
[1] = test system: DLD1; assay: cell viability (CellTiter-Glo) relative to plate median (fraction of plate median); higher = more viable cells; details: 5 µM; treatment time 24 h; reporter: 7TFP
In short: (§1)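 Luminescence, normalised well by well to the plate median, is tabulated as a mean of independent replicates. There were two replicates, run on colorectal cancer lines stably transduced with lentiviral TCF/Wnt firefly luciferase reporters and dosed with library compounds at a final 5 µM for 24 h. Readouts were firefly luciferase or CellTiterGlo on parallel plates.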

[2] = test system: HCT116; assay: as above; details: 5 µM; treatment time 24 h; reporter: TCF4/Wnt
In short: as §1

[3] = test system: SW480; assay: as above; details: 5 µM; treatment time 24 h; reporter: 7TFP
In short: as §1

[4] = test system: DLD1; assay: TCF/Wnt firefly luciferase reporter signal relative to plate median (fraction of plate median); higher = higher Wnt reporter signal; details: 5 µM; treatment time 24 h; reporter: 7TFP
In short: as §1

[5] = test system: SW480; assay: as above; details: 5 µM; treatment time 24 h; reporter: 7TFP
In short: as §1

Row | SMILES | cell viability [1] | cell viability [2] | cell viability [3] | TCF/Wnt firefly luciferase reporter signal [4] | TCF/Wnt firefly luciferase reporter signal [5]
1 | COc1ccc(-c2cc(=O)c3ccccc3o2)cc1OC | 1.07 ± 0.05 | 1.01 | 1.06 ± 0.057 | 0.906 ± 0.0099 | 1.03 ± 0.035
2 | COc1ccnc(C[S+]([O-])c2nc3cc(OC(F)F)ccc3[nH]2)c1OC (stereo not given) | 0.961 ± 0.0042 | 1.03 ± 0.014 | 0.974 ± 0.036 | 1.06 ± 0.05 | 1.05 ± 0.071
3 | CC[C@@H](CO)NCCN[C@@H](CC)CO | 0.963 ± 0.12 | 1.03 ± 0.021 | 1.02 ± 0.059 | 1.2 ± 0.05 | 1.19 ± 0.035
4 | C[C@]12CC[C@H]3C(=CCc4cc(O)ccc43)[C@@H]1CCC2=O | 0.902 ± 0.086 | 0.869 ± 0.16 | 1.01 ± 0.031 | 1.07 ± 0.25 | 0.98 ± 0.057
5 | Cc1cc(=O)c2c(O)cc(O)c(C)c2o1 | 0.906 ± 0.061 | 0.873 ± 0.034 | 0.9105 ± 0.0035 | 1.25 ± 0.26 | 1.02 ± 0.039
6 | O=CN(O)CCCC(NC(=O)C(CO)NC(=O)C1COC(c2ccccc2O)=N1)C(=O)NCCC(=O)NC1CCCN(O)C1=O (stereo not given) [Oxachelin] | 0.9715 ± 0.0092 | 1.07 ± 0.16 | 1.03 ± 0.059 | 1.11 ± 0.021 | 1.03 ± 0.085
7 | CO[C@H]1/C=C/O[C@@]2(C)Oc3c(C)c(O)c4c(O)c(c5c(nc6cc(C)ccn65)c4c3C2=O)NC(=O)/C(C)=C\C=C\[C@H](C)[C@H](O)[C@@H](C)[C@@H](O)[C@@H](C)[C@H](OC(C)=O)[C@@H]1C | 1.05 ± 0.093 | 1.1 ± 0.035 | 1.04 ± 0.042 | 1.05 ± 0.15 | 1.11 ± 0.071
8 | NCCCC(=O)O [gamma-AMINOBUTYRIC ACID] | 1.02 ± 0.046 | 1.02 ± 0.11 | 1.04 ± 0.05 | 1.06 ± 0.093 | 0.89 ± 0.24
9 | CC(C)c1ccc2c(c1)CC[C@H]1[C@](C)(CN)CCC[C@]21C | 1.04 ± 0.028 | 1.07 ± 0.092 | 1.06 ± 0.028 | 1.18 ± 0.071 | 1.03 ± 0.13
10 | COc1ccc2cc(CCC(C)=O)ccc2c1 | 0.968 ± 0.074 | 0.905 ± 0.09 | 0.925 ± 0.0085 | 1.24 ± 0.27 | 1.25 ± 0.035
11 | CC(N/C(=N\C#N)Nc1ccncc1)C(C)(C)C (stereo not given) | 0.99 ± 0.043 | 0.904 ± 0.0014 | 0.989 ± 0.1 | 0.799 ± 0.04 | 0.941 ± 0.073
12 | CO[C@H]1C[C@@H]2CC[C@@H](C)[C@@](O)(O2)C(=O)C(=O)N2CCCC[C@H]2C(=O)O[C@H]([C@H](C)C[C@@H]2CC[C@@H](O)[C@H](OC)C2)CC(=O)[C@H](C)/C=C(\C)[C@@H](O)[C@@H](OC)C(=O)[C@H](C)C[C@H](C)/C=C/C=C/C=C/1C | 1.18 ± 0.028 | 0.976 ± 0.049 | 1.35 ± 0.11 | 0.838 ± 0.15 | 1.2 ± 0.21
13 | Cn1ccnc1S | 0.997 ± 0.047 | 1.04 ± 0.021 | 0.981 ± 0.021 | 0.988 ± 0.088 | 0.95 ± 0.071
14 | O=C(O)c1cc(O)c2c(c1)[C@H]([C@H]1c3cc(C(=O)O)cc(O)c3C(=O)c3c(O[C@@H]4O[C@H](CO)[C@@H](O)[C@H](O)[C@H]4O)cccc31)c1cccc(O[C@@H]3O[C@H](CO)[C@@H](O)[C@H](O)[C@H]3O)c1C2=O | 0.943 ± 0.028 | 0.967 ± 0.12 | 1.01 ± 0.018 | 1.08 ± 0.19 | 1.01 ± 0.071
15 | C[C@@H]1CC[C@@]2(OC1)O[C@H]1C[C@H]3[C@@H]4CC[C@H]5C[C@@H](O)CC[C@]5(C)[C@H]4CC[C@]3(C)[C@H]1[C@@H]2C | 0.953 ± 0.0057 | 0.875 ± 0.037 | 1.01 | 1.06 ± 0.028 | 0.931 ± 0.037
